Screens from PubChem BioAssay.
TIM10 inh – growth inhibitors of TIM10 yeast strain. inhibition, % at 10 µM. S. cerevisiae TIM10 strain growth, BacTiter-Glo luminescence, 24 h. 1.4% of 330,000 active. AID 463195;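 active = inhibition of 40% or more at the single tested concentration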;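 also: wild-type TIM10 isogenic control strain grown at permissive 25 °C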
PfHsp90 set2 – inhibits growth of yeast expressing Plasmodium falciparum Hsp90 | 0.32% of 310,000 active | inhibition, % at 9.4 µM | AID 504621 | S. cerevisiae expressing PfHsp90, BacTiter-Glo ATP, 48 h; yeast lacking PDR1 and PDR3 efflux regulators;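 active = every replicate shows inhibition above about 80%, whatever the replicate mean, limit read from the data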;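 also: 0% = DMSO neutral controls and 100% = 20 µM radicicol positive controls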
NALP3 yeast inh – NALP3 inhibition in yeast; inhibition, % at 10 µM; Yeast reconstituted NLRP3/ASC/caspase-1, beta-gal luminescence, 24 h; AID 2825; 0.39% of 330,000 active;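 active = inhibition of 50% or more; inactive = inhibition below 50%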;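 also: plate controls were induced DMSO wells for no effect and uninduced yeast grown without galactose for full effect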
NALP1 yeast inh – inhibitors of NALP1 inflammasome in yeast; S. cerevisiae NALP1/ASC/caspase-1 growth, X-gal OD620, 72 h; 0.61% of 280,000 active; inhibition, % at 10 µM; AID 2071; in the data active = inhibition mostly above about 24%, no sharp cut-off; inactive = mostly below about 32%
tim10-1 inh – tim10-1 yeast growth inhibition | S. cerevisiae tim10-1 ts strain growth, BacTiter-Glo, 24 h | 2.2% of 330,000 active | inhibition, % at 20 µM;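 active = inhibition of at least 40%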;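 also: mutant grown at 25 °C; 0% = DMSO wells with yeast and 100% = wells holding no yeast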
tim23-1 inh – tim23-1 yeast growth inhibition; S. cerevisiae tim23-1 growth, BacTiter-Glo luminescence, 24 h; 1.3% of 330,000 active; inhibition, % at 20 µM;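 active = growth inhibition of the mutant yeast at or above 50%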;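 also: temperature-sensitive mutant grown at 25 °C; plate controls were DMSO-treated mutant yeast for no effect and medium wells lacking yeast for full effect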
tim23-1 confirm – tim23-1 yeast growth inhibition, confirmed; 83% of 4,400 active; S. cerevisiae tim23-1 growth, BacTiter-Glo luminescence, 24 h; shares compounds with tim23-1 inh; inhibition, % at 20 µM;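 active = inhibition above about 39% in either of two replicate wells at 20 µM, limit read from the data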;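 also: temperature-sensitive tim23-1 mutant grown at 25 °C; 0% = DMSO wells with yeast and 100% = medium wells without yeast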
The depositor's hits bear a star; nt = no result shown; ! = a repeat was not active. An excerpt weighted towards active compounds, which were near 4.2% of everything screened.

SMILES	TIM10 inh	PfHsp90 set2	NALP3 yeast inh	NALP1 yeast inh	tim10-1 inh	tim23-1 inh	tim23-1 confirm
COc1ccccc1NC(=O)CC12CC3CC(CC(Br)(C3)C1)C2	1	-1	8	-19	15	18	nt
CCOc1ccc(NC(=O)CN(C)C(=O)COc2cccc3c2OC(C)(C)C3)cc1OCC	4	-9	14	nt	2	11	nt
COc1cccc(CNC(=O)c2ccc(CS(=O)c3ccccc3)o2)c1 (stereo not given)	-1	-6	-3	14	-5	3	nt
CCSc1nnc(NC(=O)c2nn(C(C)C)c(=O)c3ccccc23)s1	23	-22	-16	29	32	57*	37*
O=C(C(Cc1ccccc1)n1cccc1)N1CCCCC1 (stereo not given)	6	3	16	-6	21	11	nt
CCC(C)(C)C1CCc2[nH]nc(C(=O)NC(C)C)c2C1 (stereo not given)	22	-1	9	nt	36	53*	53*
Oc1ccc(Cl)cc1C1=NNC(c2ccc(Cl)cc2)C1 (stereo not given)	32	-24	5	10	33	50*	50*
S=C(NCCc1cccc(Cl)c1)NCc1ccccc1	30	33	14	-8	36	56*	34
Cc1ccc(-c2nc(-c3ccccn3)no2)cc1[N+](=O)[O-]	1	7	18	0	8	18	nt
Oc1ccccc1C1NN=C(c2ccccc2)S1 (stereo not given)	28	8	32	8	14	58*	54*
Cc1ccc(/C=N/NC(=O)c2ccncc2)o1	4	41	14	-7	-16	3	nt
O=C1/C(=C/c2cccc(Br)c2)SC(=S)N1/N=C/c1cc([N+](=O)[O-])ccc1O	18	0	31	nt	13	82*	30
C=CCS/C(N)=N\N=C\c1cc(Br)cc([N+](=O)[O-])c1O	17	-32	31	13	11	55*	44*
CNC(=S)N(Cc1ccc(OC)cc1)Cc1cc2ccc(C)cc2[nH]c1=O	-7	7	8	4	-6	-12	nt
C=CCn1c(O)c2ccc(C(=O)N=NC(=O)COc3ccccc3F)cc2c1O	-1	nt	18	nt	9	6	nt
COc1ccc(OC)c(CC(NC(C)=O)C(=O)NC2CCN(S(=O)(=O)c3ccc(NC(C)=O)cc3)CC2)c1 (stereo not given)	6	-16	14	-8	-11	6	nt
CC(CNc1ccccc1O)C(=O)O (stereo not given)	4	-11	25	36	7	7	nt
S=c1[nH]nc(C2CCCCC2)n1/N=C/c1ccccc1	23	7	21	5	32	67*	40*
COc1ccc(N=C(C)C2=C(O)COC2=O)cc1	-15	28	17	-7	-11	96*	5
Cc1ccc(NC(=S)N(CCN2CCOCC2)Cc2ccccc2F)cc1Cl	35	0	-3	-3	37	6	nt
CC(CCC(C)C(C)(C)C)[C@@H]1CC[C@H]2C3C[C@H](OS(O)(=S)=S)[C@H]4C[C@H](OS(O)(=S)=S)[C@@H](OS(O)(=S)=S)C[C@]4(C)[C@H]3CC[C@]12C (stereo not given in full) (tested in a mixture with another compound)	-59	109*	17	nt	-62	56*!	11
CC(CC(=O)NCc1ccco1)S(=O)(=O)c1ccc2c(c1)CCN2C(=O)C1CC1 (stereo not given)	8	14	-5	5	20	8	nt
Cc1ccc(-c2nn(-c3ccccc3)cc2/C=N/O)cc1	15	nt	28	-24	30	59*	38*
CC(C)(C)C(=O)NNC(=O)COc1ccc2ccccc2c1Br	8	4	10	-10	-6	17	nt
Cc1onc(-c2ccccc2)c1C(=O)OCC(=O)N1CCN(c2ccccc2)CC1	-6	8	22	nt	6	7	nt
SMILES	TIM10 inh	PfHsp90 set2	NALP3 yeast inh	NALP1 yeast inh	tim10-1 inh	tim23-1 inh	tim23-1 confirm
COc1cccc(C(=O)Nc2ccccc2C(=O)N2CCCC2)c1	2	1	4	5	20	94*	12
CCOC(=O)CSc1c(-c2ccc(Cl)cc2)[nH]c2ccccc12	37	0	14	20	25	27	nt
CCN(CC)c1ccc(/C=N/NC(=S)NC)c(O)c1	28	-4	40	4	-14	28	nt
C=CCc1ccccc1OCC(=O)N/N=C/c1ccc(OC(C)=O)cc1OC(C)=O	36	2	22	17	20	63*	55*
O=C(NC(=S)Nc1cccc(Cl)c1N1CCCCC1)c1ccco1	34	-7	-2	4	38	51*	29
Cc1ccc(C(=O)Nc2cccc(C(F)(F)F)c2)cc1NC(=O)c1[nH]cnc1C(N)=O	-2	1	0	nt	10	17	nt
Oc1ccc(/C=N/N=C(c2ccccc2)c2ccccc2)c(O)c1O	nt	4	nt	23	nt	nt	nt
CCCCNC1=CC(=O)C(=O)c2ccccc21	22	-10	9	7	-3	55*	56*
Cc1ccc2nc(-c3ccc(N)cc3)sc2c1	20	5	4	16	13	53*	58*
CC(C)(C)c1ccc(OCCC(=O)NNC(=O)c2ccncc2)cc1	-1	nt	3	nt	-2	-1	nt
Cc1ccc(O)c(C(CC(=O)NC2CCCCC2)c2ccccc2)c1 (stereo not given)	6	-9	23	8	8	-9	nt
CC(C)(C)SCCNC(=O)c1ccc(Cl)c([N+](=O)[O-])c1	9	102*	34	33	34	53*	29
O=C1Nc2ccccc2/C1=C/c1cnc(-c2ccccc2)[nH]1	3	-17	23	3	-2	-3	nt
S=c1[nH]nc(COc2ccc(Cl)cc2)n1-c1ccc(Cl)cc1	36	32	13	10	27	51*	41*
C/C(=N\N=C1\NC(=O)C(CC(=O)Nc2ccc(Cl)cc2)S1)c1ccco1 (stereo not given)	15	10	14	19	7	21	nt
O=C(c1cc(Br)c(Br)s1)N1CCc2ccccc2C1	27	-11	7	nt	2	52*	53*
N=c1c2c(-c3ccccc3)c(-c3ccccc3)n(Cc3ccco3)c2ncn1Cc1ccco1	26	-5	-17	15	32	66*	44*
Oc1c(C(c2ccc(Cl)cc2)N2CCCC2)cc(Cl)c2cccnc12 (stereo not given)	20	128*	19	0	-10	64*	68*
COc1cc2ccccc2cc1C(=O)Nc1ccc(C)cc1	0	2	41	15	-4	59*	64*
N#C/C(=C\c1cccc([N+](=O)[O-])c1)C(=O)Nc1cccnc1	1	nt	-4	6	26	28	nt
O=C(Nc1ccsn1)c1ccc(Cl)cc1Cl	-10	13	-5	0	9	-1	nt
CCCn1c(SCC(=O)N2CCN(S(=O)(=O)c3ccc(Cl)cc3)CC2)n[nH]c1=O	2	-13	-6	5	6	58*	0
